This passage reports growth results from PubChem BioAssay (NCI).

Among the test systems are SK-MEL-2 melanoma; EKVX NSCLC; SN12C renal; UO-31 renal; TK-10 renal; ACHN renal; CAKI-1 renal; A498 renal; CCRF-CEM leukemia; MOLT-4 leukemia; SR leukemia; RPMI-8226 leukemia; OVCAR-8 ovarian; OVCAR-5 ovarian; OVCAR-4 ovarian; SK-OV-3 ovarian; IGROV1 ovarian; OVCAR-3 ovarian; HS 578T breast; NCI/ADR-RES ovarian.
Holding throughout (experiment): NCI-60 one-dose screen, 48 h (100 = growth as untreated, 0 = no growth, -100 = all killed)
Common to all, as to conditions: 10 µM unless noted

The panel holds about 83,000 compounds, 20% with a hit somewhere; the sample as a whole holds those more often.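 Treatment: one concentration, 48 hours, 96-well format. Scoring: percent growth, with anything below 10 considered active.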 Unmarked numbers belong to inactive results. Calls of active or inactive are those of the source.

Take `CC(=O)Oc1ccccc1C(=O)Nc1ncc([N+](=O)[O-])s1`: the growth is -30.1% (active) in the assay on SK-MEL-2 melanoma; 34.7% in the assay on EKVX NSCLC; 15.4% in the assay with SN12C renal; 16.2% in the assay on UO-31 renal; 19.4% with TK-10 renal; 55.8% in the assay on ACHN renal. Moreover, the growth was 10.7% with CAKI-1 renal; -40.2% (active) in the assay with A498 renal; 13.9% in the assay with CCRF-CEM leukemia; -9.45% (active) in the assay with MOLT-4 leukemia; 13.1% with SR leukemia; 7.09% (active) in the assay with RPMI-8226 leukemia. The growth in the assay on OVCAR-8 ovarian is 51.3%; in the assay with OVCAR-5 ovarian it was 63.3%; in the assay on OVCAR-4 ovarian it was 55.2%; in the assay on SK-OV-3 ovarian it was 85.5%; in the assay with IGROV1 ovarian it was 26.2%; in the assay on OVCAR-3 ovarian, 5.56% (active). Further, the growth in the assay on HS 578T breast was 15.6%; in the assay with NCI/ADR-RES ovarian, 20.6%.

In the case of `O=C1Nc2ccc(Br)cc2/C1=N/c1nc(-c2ccccc2)cs1`, the growth was 88% in the assay on SK-MEL-2 melanoma; 66.8% in the assay on EKVX NSCLC; 96% in the assay with SN12C renal; 63.9% in the assay with UO-31 renal; 109% in the assay on TK-10 renal; 94.8% in the assay on ACHN renal. In addition, the growth in the assay on CAKI-1 renal is 70.7%; with A498 renal, 78.9%; with CCRF-CEM leukemia, 101%; in the assay with MOLT-4 leukemia it was 59.2%; in the assay on SR leukemia, 85.2%; with RPMI-8226 leukemia it was 75.6%. For the same compound, the growth in the assay on OVCAR-8 ovarian is 89.1%; with OVCAR-5 ovarian it was 108%; in the assay with OVCAR-4 ovarian it was 80.5%; in the assay with SK-OV-3 ovarian, 60.7%; in the assay on IGROV1 ovarian it was 84%; in the assay on OVCAR-3 ovarian, 75%. Moreover, the figures for the growth with HS 578T breast and in the assay with NCI/ADR-RES ovarian were 90.3% and 103%, respectively.

Regarding `CNC(=O)OC1C(O[C@H]2C[C@H]3[C@@H]4CC=C5C[C@@H](O)CC[C@]5(C)[C@H]4CC[C@]3(C)[C@H]2[C@H](C)C(=O)CCC(C)C)OCC(O)C1OC1OCC(O)C(O)C1OC(=O)c1ccc(OC)cc1` (stereo not given in full), the growth in the assay on SK-MEL-2 melanoma was -33.6% (active); in the assay with EKVX NSCLC it was 30.1%; in the assay with SN12C renal, 59.9%; in the assay with UO-31 renal, -18.8% (active); in the assay with TK-10 renal, 14%; in the assay on ACHN renal it was 39.2%. Also, the growth in the assay with CAKI-1 renal was 0.834% (active); with A498 renal, -60.3% (active); in the assay on CCRF-CEM leukemia it was -13.7% (active); in the assay with MOLT-4 leukemia, -40.2% (active); in the assay on SR leukemia, 1.47% (active); in the assay on RPMI-8226 leukemia, -25.5% (active). Further, the growth was 35.5% in the assay with OVCAR-8 ovarian; 38.8% in the assay with OVCAR-5 ovarian; 55.8% with OVCAR-4 ovarian; -20.6% (active) in the assay on SK-OV-3 ovarian; 28.3% in the assay with IGROV1 ovarian; 62.7% in the assay with OVCAR-3 ovarian. In addition, the values for the growth in the assay on HS 578T breast and in the assay on NCI/ADR-RES ovarian were -5.93% (active) and 82.8%, respectively.

`CN(C)c1ccc(C2(Cl)c3ccccc3N(C)c3ccccc32)cc1`: the growth is 61.2% in the assay with SK-MEL-2 melanoma; 47.8% in the assay on EKVX NSCLC; 19.1% in the assay on SN12C renal; 71.8% in the assay on UO-31 renal; 64.3% with TK-10 renal; 55.6% in the assay on ACHN renal. Moreover, the growth is 81.2% in the assay with CAKI-1 renal; 77.2% in the assay on A498 renal; 27.7% in the assay on CCRF-CEM leukemia; 49.7% in the assay with MOLT-4 leukemia; 25.4% with SR leukemia; 21.1% in the assay with RPMI-8226 leukemia. Further, the growth in the assay with OVCAR-8 ovarian is 7.94% (active); with OVCAR-5 ovarian it was 91.7%; with OVCAR-4 ovarian, 59.5%; with SK-OV-3 ovarian it was 77.6%; in the assay with IGROV1 ovarian, 46.5%; in the assay with OVCAR-3 ovarian, 35.8%. The growth in the assay with HS 578T breast was 71.7%; in the assay on NCI/ADR-RES ovarian, 94.6%.

As for `CN1C(=O)N(C)C2C1NN=c1s/c(=C\c3ccsc3)c(=O)n12` (stereo not given), the growth in the assay with SK-MEL-2 melanoma is 56.4%; in the assay on EKVX NSCLC, 65.8%; with SN12C renal, 58.8%; with UO-31 renal, 56%; in the assay with TK-10 renal, 76.8%; with ACHN renal, 47%. For the same compound, the growth with CAKI-1 renal was 35.7%; in the assay on A498 renal, 7.47% (active); in the assay with CCRF-CEM leukemia it was 28.8%; with MOLT-4 leukemia, 49.7%; in the assay with SR leukemia, 20.6%; with RPMI-8226 leukemia it was 58%. Further, the growth with OVCAR-8 ovarian is 59.5%; with OVCAR-5 ovarian it was 72.6%; with OVCAR-4 ovarian, 89.5%; in the assay with SK-OV-3 ovarian, 59.7%; with IGROV1 ovarian it was 46.9%; with OVCAR-3 ovarian it was 14.9%. The growth with HS 578T breast is 53.9%; in the assay on NCI/ADR-RES ovarian, 39.8%.

With `CN1C2CCC1/C(=C\c1ccc(Cl)cc1)C(=O)/C2=C/c1ccc(Cl)cc1`, the growth in the assay with SK-MEL-2 melanoma was 56.7%; with EKVX NSCLC it was 84.4%; in the assay on SN12C renal, 63.2%; with UO-31 renal it was 58.4%; with TK-10 renal, 79%; with ACHN renal, 75.7%. The growth with CAKI-1 renal is 68%; in the assay with A498 renal, 78.5%; with CCRF-CEM leukemia it was 24.4%; in the assay with MOLT-4 leukemia, 16.4%; in the assay with SR leukemia, 24.5%; in the assay on RPMI-8226 leukemia it was 20.2%. The growth is -27.1% (active) in the assay with OVCAR-8 ovarian; 102% with OVCAR-5 ovarian; 63.5% with OVCAR-4 ovarian; 93.4% in the assay with SK-OV-3 ovarian; 68.8% in the assay with IGROV1 ovarian; 46% in the assay on OVCAR-3 ovarian. In addition, the growth with HS 578T breast is 75.5%; with NCI/ADR-RES ovarian, 43.7%.

On to `Cc1ccc2c(C)c3c(ccc4ccccc43)c[n+]2c1`, for which the growth with SK-MEL-2 melanoma is 98.4%; with EKVX NSCLC, 44.1%; with SN12C renal, 26.3%; with UO-31 renal, 45.9%; with TK-10 renal, 111%; in the assay on ACHN renal it was 91.7%. Further, the growth is 75.9% with CAKI-1 renal; 89.7% with A498 renal; 57.1% in the assay with CCRF-CEM leukemia; 61.3% with MOLT-4 leukemia; 58.2% with SR leukemia; 47.8% in the assay with RPMI-8226 leukemia. For the same compound, the growth in the assay on OVCAR-8 ovarian was 52.5%; with OVCAR-5 ovarian it was 90.3%; in the assay with OVCAR-4 ovarian, 56.3%; with SK-OV-3 ovarian it was 83.8%; in the assay with IGROV1 ovarian, 60.6%; with OVCAR-3 ovarian it was 53.2%. In addition, the results for the growth with HS 578T breast and in the assay on NCI/ADR-RES ovarian were 77.8% and 95.9%, respectively.
